{"source": "PubChem BioAssay (NCATS)", "note": "Results filed as inconclusive are left out. A number with no mark means an inactive call. The call rests on the fitted dose curve; in most records, active means well fitted inhibition curve with a large enough effect; inconclusive means small, poorly fitted or top-dose-only effect; inactive means flat fitted curve, though single readings scatter. On the % scale 0 is the no-effect control and ±100 the full control effect."}
{"target": "Calcium and integrin-binding protein 1 (Homo sapiens) (UniProt Q99828)", "sequence (Q99828 whole entry, looked up)": "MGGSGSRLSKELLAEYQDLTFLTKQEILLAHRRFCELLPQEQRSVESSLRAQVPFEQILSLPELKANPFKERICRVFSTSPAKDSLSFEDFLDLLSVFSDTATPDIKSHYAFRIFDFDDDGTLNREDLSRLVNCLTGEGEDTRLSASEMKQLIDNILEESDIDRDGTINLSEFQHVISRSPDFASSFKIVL", "test": "Primary qHTS for Identification of Calcium Integrin Binding Protein 1 (CIB1) Competitor (AID 1508620);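 further: GST tagged CIB1 binding a fluorescein labelled alphaIIb integrin peptide tracer; top concentration of the series differs between compounds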", "conditions": "CIB1-GST / FITC-alphaIIb peptide fluorescence polarization; series mostly up to 114 µM; activity change, negative = inhibition: at the top concentration", "summary_of_the_method": "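CIB1-GST (1 uM final) and compound incubated 15 min at room temperature before adding FITC-alphaIIb peptide tracer (100 nM final). Competition for binding read by fluorescence polarization (ex 480, em 540) after another 15 min at room temperature.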", "units": {"activity change, negative = inhibition": "%"}}
{"smiles": "Cc1cnc(-c2ccccc2C(C)C)nc1N(C)Cc1ccc(-c2cccnc2)cc1", "activity change, negative = inhibition": -0.685}
{"smiles": "COC(=O)c1ccccc1NC(=O)c1ccc(C#N)cc1", "activity change, negative = inhibition": -2.51}
{"smiles": "Cc1ccccc1-c1ccc(NC(=O)c2cccs2)cn1", "activity change, negative = inhibition": -1.11}
{"smiles": "Fc1ccccc1N1CCN(c2nc(-c3cccs3)nc3ccccc23)CC1", "activity change, negative = inhibition": -1.98}
{"smiles": "COc1ccccc1-c1ccc(=O)n(CC(=O)NCCc2ccccc2)n1", "activity change, negative = inhibition": 5.07}
{"smiles": "Cc1ccc(-c2ccc(=O)n(CC(=O)NCCc3ccccc3)n2)cc1", "activity change, negative = inhibition": 0.999}
{"smiles": "Cc1cccc(NC(=O)c2cnn3c(C)cc(C)nc23)c1", "activity change, negative = inhibition": 2.65}
{"smiles": "O=S(=O)(c1ccc2c(c1)OCO2)N1CCN(S(=O)(=O)c2c(F)cccc2F)CC1", "activity change, negative = inhibition": 1.85}
{"smiles": "Brc1cnc2nc(SCc3ccccc3)[nH]c2c1", "activity change, negative = inhibition": 0.0892}
{"smiles": "CCOC(=O)c1[nH]c2c(c1C)CCC(c1ccco1)C2", "note": "(stereo not given)", "activity change, negative = inhibition": -3.07}
{"smiles": "CC(=O)c1ccccc1-c1ncc(C)c(NCC2CCN(c3cccnc3)CC2)n1", "activity change, negative = inhibition": 7.27}
{"smiles": "O=C1CCCC2=C1C(c1[nH]ncc1Cl)NC(=NCc1ccccc1)N2", "note": "(stereo not given)", "activity change, negative = inhibition": 1.26}
{"smiles": "O=C(Cn1cc(CNC(=O)c2ccccc2)nn1)Nc1cc(C(F)(F)F)ccc1Cl", "activity change, negative = inhibition": 0.989}
{"smiles": "Cc1ccnc(CC(=S)N2CCN(c3cccc(C(F)(F)F)c3)CC2)c1", "activity change, negative = inhibition": -25.1}
{"smiles": "Cc1cc(NS(=O)(=O)c2ccc(NC(=O)Cc3ccc(Cl)cc3Cl)cc2)no1", "activity change, negative = inhibition": -17}
{"smiles": "Cc1ccc(OCCn2c(CCNC(=O)Cc3cccc(F)c3)nc3ccccc32)cc1", "activity change, negative = inhibition": 6.44}
{"smiles": "CC(=O)Nc1sc2c(c1Br)CCNC2", "activity change, negative = inhibition": 0.502}
{"smiles": "O=C(Nc1ccc(-c2nc3ccccc3[nH]2)cc1)c1ccc2ncsc2c1", "activity change, negative = inhibition": -5.53}
{"smiles": "Cc1cccc(-n2cnc3cc(C(=O)N4CCN(C)CC4)ccc32)c1", "activity change, negative = inhibition": 6.77}
{"smiles": "Nc1ccc(-c2ccc(NC(=O)c3cccs3)cn2)cc1", "activity change, negative = inhibition": 1.3}
{"smiles": "O=C(NC1CCCc2c1cnn2-c1ccc(F)cc1F)c1cccc(=O)[nH]1", "note": "(stereo not given)", "activity change, negative = inhibition": -0.0994}
{"smiles": "O=S1(=O)N=C(Oc2ccccc2-c2ccccc2)c2ccccc21", "activity change, negative = inhibition": -18.4}
{"smiles": "Nc1ccc(S(=O)(=O)Nc2cccc3cccnc23)cc1", "activity change, negative = inhibition": -1.9}
{"smiles": "COc1ccc(-c2ccc3ncnc(NCC4CCCO4)c3c2)cc1OC", "note": "(stereo not given)", "activity change, negative = inhibition": 3.36}
{"smiles": "N=c1c2c(ncn1CCN1CCOCC1)Oc1ccc3ccccc3c1C2c1ccccc1", "note": "(stereo not given)", "activity change, negative = inhibition": 0.14}
{"smiles": "CCC(O)(c1nnc(NCc2ccc3c(-c4ccc(F)cc4)cc(=O)oc3c2)o1)C(F)(F)F", "note": "(stereo not given)", "activity change, negative = inhibition": -3.39}
{"smiles": "CC(C)(C)N[S+](=O)([O-])c1cccc(-c2nnc(SCc3ccc(C(=O)O)cc3)n2-c2ccc(F)cc2)c1", "activity change, negative = inhibition": 1.44}
{"smiles": "Cc1nc(-c2ccc([S+](=O)([O-])N3CCN([S+](=O)([O-])c4c(F)cccc4F)CC3)s2)cs1", "activity change, negative = inhibition": -4.39}
{"smiles": "CC(C)(C)[C@H](NC(=O)c1ccc(N)c(Cl)c1)C(=O)N1CCC[C@H]1C(=O)N[C@H](C#N)Cc1nn[nH]n1", "activity change, negative = inhibition": -9}
{"smiles": "N#Cc1ccc(C(=O)NCC(=O)OC(C(=O)Nc2cc(C(F)(F)F)ccc2Cl)c2ccccc2)cc1", "note": "(stereo not given)", "activity change, negative = inhibition": -0.952}
{"smiles": "Cc1ccc(OCCn2c(CCNC(=O)c3cccc4ccccc34)nc3ccccc32)cc1", "activity change, negative = inhibition": 39}
{"smiles": "CC(C)c1ccccc1-c1nc(NCC2CCN(c3cccnc3)CC2)c2ccccc2n1", "activity change, negative = inhibition": 95.1}
{"smiles": "CC(C)(C)OC(=O)N1CCN(c2ccc(NCc3ccc(-c4ccc(C(C)(C)C)cc4)o3)cc2)CC1", "activity change, negative = inhibition": 4.2}
{"smiles": "CSc1ccc(-c2cnc(N3CCC(C(N)=O)CC3)s2)cc1", "activity change, negative = inhibition": 1.58}
{"smiles": "COC(=O)Nc1sc2c(c1C(N)=O)CCCC2", "activity change, negative = inhibition": -1.29}
{"smiles": "CCCCN1C(=O)c2ccccc2NC1c1ccc(OC)c(COc2c(C)cc(NC(C)=O)cc2C)c1", "note": "(stereo not given)", "activity change, negative = inhibition": 1.72}
{"smiles": "COc1cccc(C2c3c(ncn(CCN4CCOCC4)c3=N)Oc3ccc4ccccc4c32)c1", "note": "(stereo not given)", "activity change, negative = inhibition": -0.37}
{"smiles": "Cc1ccc(CNc2ncnc3ccc(-c4ccoc4)cc23)o1", "activity change, negative = inhibition": -16}
{"smiles": "COc1ccc(OC)c(C2=Nn3c(nnc3-c3ccccc3C)SC2)c1", "activity change, negative = inhibition": 2.78}
{"smiles": "Cc1ccc(-c2cnn(CC(=O)N(C)C(C)c3ccco3)c(=O)c2)cc1", "note": "(stereo not given)", "activity change, negative = inhibition": -2.61}
